Test results from PubChem BioAssay (NCI).
Compounds without any hit were thinned out: in the full panel of roughly 83,000, 20% have a hit.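 Activity criterion: percent growth below 10, measured after cells in 96-well plates were exposed to a single compound concentration for 48 hours.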 Calls of active or inactive are those of the source.

Columns and labels:
Experiment in all cases: NCI-60 one-dose screen, 48 h (100 = growth as untreated, 0 = no growth, -100 = all killed)
Conditions in all cases: 10 µM unless noted
NCI-H23 lung = system: NCI-H23 lung
NCI-H226 lung = system: NCI-H226 lung
NCI-H322M lung = system: NCI-H322M lung
HOP-62 NSCLC = system: HOP-62 NSCLC
NCI-H460 lung = system: NCI-H460 lung
HOP-92 NSCLC = system: HOP-92 NSCLC
NCI-H522 lung = system: NCI-H522 lung
A549/ATCC NSCLC = system: A549/ATCC NSCLC
786-0 renal = system: 786-0 renal
COLO 205 colon = system: COLO 205 colon
DU-145 prostate = system: DU-145 prostate
K-562 leukemia = system: K-562 leukemia
MALME-3M melanoma = system: MALME-3M melanoma
MDA-MB-231 breast = system: MDA-MB-231 breast
SF-268 CNS = system: SF-268 CNS
SF-295 CNS = system: SF-295 CNS
SF-539 CNS = system: SF-539 CNS
UACC-257 melanoma = system: UACC-257 melanoma
M14 melanoma = system: M14 melanoma
RXF 393 renal = system: RXF 393 renal

Measured: growth

COc1cc(/C=C/c2cc(/C=C/c3ccc(O)c(OC)c3)n(C(N)=O)n2)ccc1O
active: NCI-H23 lung -4% | NCI-H322M lung -1.78% | HOP-62 NSCLC -3.02% | NCI-H460 lung 0.571% | HOP-92 NSCLC -42.8% | NCI-H522 lung -21.2% | A549/ATCC NSCLC 3.16% | 786-0 renal -45.8% | COLO 205 colon -37.7% | DU-145 prostate 2.11% | K-562 leukemia -23% | MALME-3M melanoma -4.94% | MDA-MB-231 breast 3.7% | SF-268 CNS -10.7% | SF-295 CNS 4.87% | SF-539 CNS -26.3% | UACC-257 melanoma 0.83% | M14 melanoma -66.2%
inactive: NCI-H226 lung 11.9%

O=C(Nc1cccc(-n2cc(-c3ccncc3)c(-c3ccc(Cl)c(O)c3)n2)c1)c1ccc(N2CCOCC2)c(C(F)(F)F)c1
inactive: NCI-H23 lung 61.3% | NCI-H226 lung 107% | NCI-H322M lung 82.1% | HOP-62 NSCLC 40.4% | HOP-92 NSCLC 10.2% | NCI-H522 lung 39.6% | A549/ATCC NSCLC 31.4% | 786-0 renal 59.6% | COLO 205 colon 96.1% | DU-145 prostate 52.7% | MALME-3M melanoma 10.7% | MDA-MB-231 breast 23.4% | SF-268 CNS 55.5% | SF-539 CNS 41.6% | UACC-257 melanoma 38.9% | M14 melanoma 22.7%
active: NCI-H460 lung 5.81% | K-562 leukemia 7.96% | RXF 393 renal -26%

COc1ccc(N=Cc2c(O)ccc3c2oc2cc(Cl)c(O)c(Cl)c23)cc1
inactive: NCI-H23 lung 93.7% | NCI-H226 lung 101% | NCI-H322M lung 122% | HOP-62 NSCLC 95% | NCI-H460 lung 99.8% | HOP-92 NSCLC 88.8% | NCI-H522 lung 68.1% | A549/ATCC NSCLC 95.5% | 786-0 renal 88.8% | COLO 205 colon 131% | DU-145 prostate 125% | K-562 leukemia 81.1% | MALME-3M melanoma 106% | MDA-MB-231 breast 107% | SF-268 CNS 105% | SF-295 CNS 115% | SF-539 CNS 96.7% | UACC-257 melanoma 76.5% | M14 melanoma 94.9%

CN(C)c1ncnc2c1ccn2C1OC(CO)C(O)C1O (stereo unspecified)
inactive: NCI-H23 lung 54.5% | NCI-H226 lung 72.7% | HOP-62 NSCLC 50.8% | NCI-H460 lung 45.6% | NCI-H522 lung 90.9% | A549/ATCC NSCLC 61.4% | 786-0 renal 34.8% | COLO 205 colon 54.3% | K-562 leukemia 50.4% | MALME-3M melanoma 133% | RXF 393 renal 67.9% | SF-268 CNS 40.1% | SF-539 CNS 67.8% | UACC-257 melanoma 111% | M14 melanoma 58.7%
active: NCI-H322M lung 3.23% | HOP-92 NSCLC -6.76% | DU-145 prostate 3.87% | MDA-MB-231 breast 0.0846%
